This is part of a sample that, as a whole, favours compounds with a hit. Of some 79,000 tested, about 15% had one in any assay. No stated cut-off is given here; in the data, active means growth inhibition above about 70%; inactive means the rest.
How the values were obtained:
[1] = NCI Yeast Anticancer Drug Screen. Data for the rad50 strain (AID 155);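 further: 0% = growth of vehicle-only cultures of the same strain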; details: S. cerevisiae rad50 strain growth inhibition; at 50.0 µM; active compounds read high
Outline: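 Vehicle-treated cultures provide the reference for the growth inhibition reported for compound-exposed, repair-deficient yeast.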

[2] = NCI Yeast Anticancer Drug Screen. Data for the mec2-1 strain (AID 157); details: S. cerevisiae mec2-1 strain, at 50.0 µM, active compounds read high
Outline: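 Each compound was tested on mec2-1 yeast, a strain altered in DNA damage repair or cell cycle control. Growth inhibition is reported relative to vehicle.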

[3] = NCI Yeast Anticancer Drug Screen. Data for the sgs1 mgt1 strain (AID 161);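 further: 0% = growth of cultures given vehicle only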; details: S. cerevisiae sgs1 mgt1 strain, at 50.0 µM, active compounds read high
Outline: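 Genetically altered yeast, compound exposure, growth inhibition relative to vehicle.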

[4] = NCI Yeast Anticancer Drug Screen. Data for the cln2 rad14 strain (AID 165);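 further: 0% = growth equal to vehicle treated cultures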; details: S. cerevisiae cln2 rad14 strain, at 50.0 µM, active compounds read high
Outline: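 Test compounds were added to cln2 rad14 yeast cultures; inhibition of growth was then determined by comparison with vehicle treatment.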

[5] = NCI Yeast Anticancer Drug Screen. Data for the bub3 strain (AID 167); details: S. cerevisiae bub3 mutant strain, at 50.0 µM, active compounds read high
Outline: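 Mutant yeast screening strain plus compound; vehicle-treated cultures serve as the 0% inhibition reference.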

[6] = NCI Yeast Anticancer Drug Screen. Data for the mlh1 rad18 strain (AID 175); details: S. cerevisiae mlh1 rad18 strain growth inhibition; at 50.0 µM; active compounds read high
Outline: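 Inhibition values reflect reduced growth of mutant yeast versus vehicle-treated controls following compound exposure; the mutations affect DNA damage repair.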

Measured: growth inhibition

CCCC(=O)Oc1ccc2ccccc2c1
inactive: [1] 7.65% | [2] 23.5% | [3] 1.8% | [4] 14.7% | [5] -1.5% | [6] -33.5%

COc1cc(C(C)=O)cc(OCc2ccccc2)c1OC
inactive: [1] -2.85% | [2] 15.7% | [3] 18.2% | [4] -13.1% | [5] 15.4% | [6] 7.25%

Cc1ccc(C(C)(CCC(=O)O)c2ccc(C)o2)o1
inactive: [1] 36.2% | [2] 12.2% | [3] 7.35% | [4] 45.2% | [5] 8.5% | [6] 25.4%

Nc1ccccc1SC(CC(=O)c1ccccc1)c1cccc([N+](=O)[O-])c1 (configuration not stated)
inactive: [1] -31.1% | [2] -26.1% | [3] 0.55% | [4] -29.6% | [5] -17.9% | [6] -13.5%

CC1CCC(=O)N1c1ccc(N)cc1 (configuration not stated)
inactive: [1] -19% | [2] -15.5% | [3] -15.2% | [4] 11.2% | [5] -23.3% | [6] 10.1%

O=C(/C=C/c1ccccc1)NN1CCOCC1
inactive: [1] 13.5% | [2] 3.25% | [3] 24.1% | [4] -34.5% | [5] 6.55% | [6] -2.95%

CC(C)(C)c1ccc(N)cc1
inactive: [1] -37.7% | [2] -29.8% | [3] -10.9% | [4] -3.45% | [5] -2.65% | [6] -13.5%

N#CNc1nc(N)cc(=O)[nH]1
inactive: [1] -4.65% | [2] -23.6% | [3] -2.45% | [4] 3% | [5] -27.1% | [6] 11.2%

Nc1cc(NC(=O)CO)cc(C(=O)O)c1
inactive: [1] 14.2% | [2] -1.15% | [3] -1% | [4] -0.4% | [5] 4.05% | [6] 7.1%

O=C1OCC(c2ccccc2)(c2ccccc2)C(=O)N1O
inactive: [1] 18.4% | [2] -2.1% | [3] 3.95% | [4] 13.2% | [5] 5.65% | [6] 16.5%

c1ccc(N2CCN(C(c3cccs3)N3CCN(c4ccccc4)CC3)CC2)cc1
inactive: [1] 7.35% | [2] 8.9% | [3] 0.8% | [4] -4.15% | [5] -5.5% | [6] 19.1%

CCCCCCCCCCCCCCCCCC/C(CC)=N/Nc1ccc([N+](=O)[O-])cc1[N+](=O)[O-]
inactive: [1] -21.1% | [2] 3.7% | [3] -12.2% | [4] -25.1% | [5] 11.2% | [6] 5.55%

Nc1nnc(-c2ccc(Cl)cc2)o1
inactive: [1] 21.3% | [2] -1.8% | [3] 21.2% | [4] 1.1% | [5] 0.05% | [6] 5.8%

c1ccc(-c2cc(-c3ccncc3)cc(-c3ccncc3)n2)cc1
inactive: [1] 3.85% | [2] -21% | [3] 9.4% | [4] 18.6% | [5] -1.9% | [6] -85.2%

Clc1ccc(-c2nnc(-c3ccncc3)o2)c(Cl)c1
inactive: [1] 18.1% | [2] -4.5% | [3] 17.9% | [4] -1.6% | [5] 27.2% | [6] 15.6%

O=C1CCCCC1CO (configuration not stated)
inactive: [1] -0.1% | [2] 1.5% | [3] -0.65% | [4] -5.5% | [5] 1.4% | [6] 2.3%

CCCCCCCCOC(=O)CO
inactive: [1] 23.8% | [2] -30.1% | [3] 17.8% | [4] 5.35% | [5] 3.1% | [6] 12.3%

O=C(Nc1ccc(Cl)c([N+](=O)[O-])c1)Oc1ccc2ccccc2c1
inactive: [1] 14.6% | [2] 3% | [3] 8.15% | [4] 11.9% | [5] 23.4% | [6] 10.7%

O=[N+]([O-])c1ccc(CS(=O)(=O)c2cccs2)o1
inactive: [1] 39% | [2] 12.8% | [3] 19.1% | [4] -6.25% | [5] 19.5% | [6] 16.6%

Nc1nc(-c2ccc(F)cc2)cc(-c2cc(-c3ccc(F)cc3)nc(N)n2)n1
inactive: [1] -17.1% | [2] -2.75% | [3] -20.9% | [4] -2% | [5] -7.15% | [6] 2.15%

O=C(O)c1cc(=O)[nH]c(=O)[nH]1
inactive: [1] -17.6% | [2] 0.05% | [3] -14.9% | [4] 7.05% | [5] -6.5% | [6] -21.2%

Cc1cc(Cl)ccc1NC(=O)C1C(=O)N(c2ccc(Cl)cc2C)C(=O)/C1=N\NC(N)=S (configuration not stated)
inactive: [1] -16.6% | [2] -6.6% | [3] -22.5% | [4] -0.25% | [5] -2.5% | [6] -27.1%

Cc1cccc(-n2cccc2)c1
inactive: [1] -1.6% | [2] -13.8% | [3] 4.8% | [4] -10.7% | [5] -16.3% | [6] 4.75%

O=[N+]([O-])c1ccc(Oc2ccc3ccccc3c2)c([N+](=O)[O-])c1
inactive: [1] -1.4% | [2] -17.9% | [3] 1.8% | [4] -56.5% | [5] -9.75% | [6] -14.3%

O=C(c1ccc(F)cc1)C1CCC1
inactive: [1] 16.3% | [2] -22.7% | [3] 16.6% | [4] 18.1% | [5] 18.6% | [6] 22.1%

CCCC[N+](C)(CCCC)CCCC
inactive: [1] 9.15% | [2] 9.65% | [3] 7.8% | [4] -1.15% | [5] 14.2% | [6] 3.3%

COc1ccc(S(=O)(=O)c2ccc(F)cc2)cc1
inactive: [1] -22.1% | [2] -14.2% | [3] -3.65% | [4] -5.8% | [5] -12.7% | [6] -21.4%

CCN1C(=O)C(=O)C(CC)(CC)C1=O
inactive: [1] -8.4% | [2] -1.75% | [3] -7% | [4] -8.25% | [5] 0.85% | [6] -13.6%

COc1nsc2ccc(C(C)C(N)=O)cc12 (configuration not stated)
inactive: [1] -35.5% | [2] 3.8% | [3] -9.1% | [4] -22.4% | [5] -2.25% | [6] -4.4%

COc1ccccc1N/N=c1\c2nc3ccccc3nc1n(-c1ccccc1C)c(=S)n2-c1ccccn1
inactive: [1] 3.4% | [2] 5.1% | [3] 16.3% | [4] -0.75% | [5] 0.9% | [6] 8.85%

Cc1ccc(N(C(=O)CC(=O)NN)C(=O)c2ccccc2Cl)cc1
inactive: [1] -12.4% | [2] -13.6% | [3] -8.25% | [4] 27% | [5] 4% | [6] -5.9%

C1=C[CH]([Sn]([CH]2C=Cc3ccccc32)([CH]2C=Cc3ccccc32)[CH]2C=Cc3ccccc32)c2ccccc21 (configuration not stated)
inactive: [1] -14.2% | [2] -6.75% | [3] -1% | [4] -6.4% | [5] 1.2% | [6] -1.7%

c1ccc2c[n+](Cc3ccc4ccccc4n3)ccc2c1
inactive: [1] 13% | [2] -4.3% | [3] 4.05% | [4] -60% | [5] -9.9% | [6] 9.9%

CC(C)N(CCCCO)C(C)C
inactive: [1] -0.75% | [2] -0.3% | [3] 14.2% | [4] 0.05% | [5] 2.7% | [6] 3.3%

COC(=O)c1c(-c2ccc3c(c2)OCO3)cn(C)c1C
inactive: [1] 5.7% | [2] 1.85% | [3] 24.6% | [4] -5.25% | [5] 7.55% | [6] 11.6%

Cc1cc2nc3ccc(=[N+](C)C)cc-3sc2cc1N
inactive: [1] -24.2% | [2] -39.8% | [3] -20.6% | [4] -14.2% | [5] -25.8% | [6] -24.1%

COC(=O)C(C)c1cc2ccccc2[nH]1 (configuration not stated)
inactive: [1] -8% | [2] -8.65% | [3] 0.9% | [4] -11.4% | [5] -46.7% | [6] 0.75%
